Laboratory results from PubChem BioAssay (NCATS).
Where “and” joins values, the source holds several entries; their conditions need not be identical. Equal entries are not always repeated. Records with an inconclusive call do not appear. A call without a number means that no potency is given here. Unmarked numbers belong to inactive results. Calls of active or inactive are those of the source. The call rests on the fitted dose curve; in most records, active means well fitted cell-killing curve with a large enough effect; inconclusive means small, poorly fitted or top-dose-only effect; inactive means flat fitted curve, though single readings scatter. *1 amine or outer side, *2 acyl side, *3 side chain or, on linkers, in order; H or OH if unused. Where a SMILES comes first, the peptide text is derived from it. Bridges are numbered along the chain shown (N, C = ends). [ ]: non-standard residue; d: D form. The star is where a group is joined. ξ: configuration not given here. ΔAla(3-NHCONH2) = NC(=O)NC=C(N)C(=O)O; X2 = NC1=NCCC(C(N[*:1])C(=O)[*:2])N1; ξβ3hOrn = NCCCC(N)CC(=O)*; Dap = NC[CH](N)C(=O)O

Test: Cellular viability qHTS for adrenocortical cancer (ACC) cell line NCI-H295R (AID 1963990); further: nearly all actives have a fitted effect of over 60% in size
Details: CellTiter-Glo ATP luminescence, 48 h; series mostly up to 46.1 µM
Source text: PI: Naris Nilubol, MD Surgical Oncology Program, National Cancer Institute (NCI) National Institute of Health (NIH), Bethesda, Maryland Adrenocortical cancer (ACC) is a rare malignancy with poor survival outcomes and few treatment options. Currently, mitotane is the only FDA-approved therapy for ACC. Although adjuvant radiation therapy is rarely utilized, it has the potential to improve survival in select cases. Through a quantitative high-throughput drug screen (qHTS), we identified auranofin (AF), a thioredoxin reductase (TXNRD) inhibitor, as a promising candidate drug. This study aims to evaluate whether AF can enhance the efficacy of radiation therapy in the treatment of ACC. Two human ACC cell lines, SW-13 and NCI-H295R, were screened using the National Center for Advancing Translational Sciences (NCATS) Pharmaceutical Collection (NPC) and the Mechanism Interrogation PlatE (MIPE) library (~4,991 compounds). CellTiter-Glo (Cat # G7570, Promega, Madison, WI) was utilized to measure cell viability. Described herein are the results of the corresponding viability assay.
PROTOCOL TABLE (as described by Inglese J, Shamu CE and Guy RK. 2007) SEQUENCE No. (e.g., 1, 2, 3, etc.); […] (e.g., Cells, Incubation, Reagent, etc.); VALUE; DESCRIPTION. 1; Cells; 5 uL; white, solid-bottom, 1536-well tissue-culture treated plates. 2; Time; overnight culture at 37C with 5% CO2. 3; Compounds and control; 23 nL; Kalypsis pin tool (Wako USA) equipped with a 1536-well pin head to transfer to the assay plates. 4; Time; 48 hours; 37C with 5% CO2. 5; Reagent; 4 uL; CellTiter-Glo luminescent substrate mix. 6; Time; 20 min at room temperature. 7; Detection; Luminescence; ViewLux plate reader NOTES (numbers refer to Sequence numbers above) 1. NCI-H295R cells were harvested from a T175 flask and resuspended in ITS-supplemented DMEM serum-free medium at a concentration of 300 000 cells/mL. Then 5 uL of resuspended cells were dispensed into each well of white, solid-bottom, 1536-well tissue-culture-treated plates using a multidrop combi dispenser. The plates were covered with stainless steel gasket lids. 2-3. The plates were cultured overnight at 37C with 5% CO2. Twenty-three nL of compounds (eight selected concentrations from the NPC / MIPE) or positive control (10 mM stock of bortezomib) in DMSO was transferred to each well of the assay plate using a pin tool (Kalypsys, San Diego, CA, USA). The final concentration of the compounds in the 5 uL assay volume ranged from 0.5 nM to 46 uM. 4-6. After 48 hours of incubation at 37C and 5% CO2, 4 uL of CellTilter-Glo luminescent substrate mix (Promega, Madison, WI, USA) was added to each well. Then the plates were incubated for 20 minutes at room temperature. 7. After incubation, luminescence was measured using a ViewLux plate reader (PerkinElmer, Waltham, MA, USA) with a clear filter was used to measure the number of metabolically competent cells. To determine compound activity in the qHTS assay, the titration-response data for each sample was plotted and modeled by a four-parameter logistic fit yielding IC50 and efficacy (maximal response) values. Raw plate reads for each titration point were normalized relative to positive control ([…], 100% inhibition) and DMSO-only wells (basal, 0%). REFERENCES: Inglese J, Shamu CE and Guy RK, Reporting data from high throughput screening of small molecule libraries, Nature Chemical Biology, 2007, 3(8): 438-441. doi.org/10.1038/nchembio0807-438.

SMILES | Potency | activity change, negative = viability loss
CCCCn1c(=O)n(Cc2ccccc2F)c(=O)c2[nH]c(Cc3ccc(NC(C)=O)cc3)nc21 | inactive | –
O=C(O)CCCCC(=O)O | inactive | –
CCC(=O)NC[C@H](Cc1ccc(OCCc2nc(-c3ccccc3)oc2C)cc1)N/C(C)=C\C(=O)c1ccc(C(F)(F)F)cc1 | inactive | –
COc1c(Cl)cc2c([nH]c3cnccc32)c1NC(=O)c1cccnc1C | inactive | –
Oc1cccc2[nH]ccc12 | inactive | –
O=C(/C=C\n1cnc(-c2cc(C(F)(F)F)cc(C(F)(F)F)c2)n1)NNc1cnccn1 | 2.24 µM (active) | –
COc1ccc(OC)c(-c2nnc3ccc(-c4ccc(OC)c(O[C@@H]5CCOC5)c4)nn23)c1 | 0.501 µM (active) | –
C[C@H]1[C@@H](OC(=O)CCC(=O)O)O[C@@H]2O[C@@]3(C)CC[C@@H]4[C@H](C)CC[C@@H]1[C@@]24OO3 | 17.8 µM (active) | –
CNC(=O)c1ccc2c(C(=Nc3cccc(CN(C)C)c3)c3ccccc3)c(O)[nH]c2c1 | 22.4 µM (active) | –
CC(=O)Nc1ccccc1 | inactive | –
CN(C)CCCO[C@@H]1[C@H]2OC(C)(C)O[C@H]2O[C@@H]1C(O)CO (stereo not given in full) | inactive | –
CCN1CCC[C@H]1CNC(=O)c1c(OC)ccc(Br)c1OC | inactive | –
COc1cc2ncnc(Oc3cccc(NC(=O)Nc4cc(C(C)(C)C(F)(F)F)on4)c3)c2cc1OC | inactive | –
O=c1[nH]nc(Sc2ncc([N+](=O)[O-])s2)n1-c1ccc2c(c1)OCCO2 | 6.31 µM (active) | –
O=C(Nc1cccnn1)N1CCC(=Cc2cccc(Oc3ccc(C(F)(F)F)cn3)c2)CC1 | 15.8 µM (active) | –
Oc1ccc2ccccc2c1SSc1c(O)ccc2ccccc12 | 31.6 µM (active) | –
Fc1ccc(Cl)cc1-c1nc(Nc2ccncc2)c2nccnc2n1 | inactive | –
OC[C@@H](O)[C@@H](O)[C@H](O)[C@@H](O)CO | inactive | –
CN(Cc1ccccc1)C(=O)c1ccc(S(=O)(=O)Nc2ccccc2)cc1 | inactive | –
O=S(=O)(O)NC1CCCCC1 | inactive | –

SMILES | Potency | activity change, negative = viability loss
CCCCC1C(=O)N(c2ccccc2)N(c2ccc(O)cc2)C1=O (stereo not given) | 5.17 µM (active) | –
Clc1ccc(COC(Cn2ccnc2)c2ccc(Cl)cc2Cl)c(Cl)c1 (stereo not given) | 10 µM (active) | –
CCN[C@H]1CN(CCCOC)S(=O)(=O)c2sc(S(N)(=O)=O)cc21 | inactive | –
CCc1cc(Cl)c(OC)c(C(=O)NC[C@@H]2CCCN2CC)c1O | inactive | –
O=C(C1CCCCC1)N1CC(=O)N2CCc3ccccc3C2C1 (stereo not given) | inactive | –
CC1CC(OC(=O)C(O)c2ccccc2)CC(C)(C)N1C (stereo not given) | inactive | –
CNc1nc(Nc2ccc(C(=O)N3CCOCC3)cc2OC)ncc1Cl | inactive | –
NCCCC(N)CC(=O)NCC1NC(=O)C(CO)NC(=O)C(N)CNC(=O)C(C2CCN=C(N)N2)NC(=O)C(=CNC(N)=O)NC1=O (stereo not drawn) (H-[Dap]S[Dap](ξβ3hOrn)[ΔAla(3-NHCONH2)][X2]; lactam 1-C; configuration not given here) | – | 3.92% [at 0.587 µM]
O=C1OC(CN2CCOCC2)CN1/N=C/c1ccc([N+](=O)[O-])o1 (stereo not given) | 16.4 µM (active) | –
Cc1c(F)cc2c(=O)c(C(=O)O)cn3c2c1CCC3C (stereo not given) | inactive | –
C[C@@]1(c2ncncc2F)NC(=O)c2cc(-c3cn[nH]c3)ccc21 | inactive | –
CCOCc1nc2c(N)nc3ccccc3c2n1CC(C)(C)O | inactive | –
Cn1cnc(-c2cc3nccc(Oc4ccc(NC(=S)NC(=O)Cc5ccccc5)cc4F)c3s2)c1 | 14.1 µM (active) | –
O=C(/C=C/C#Cc1cccc(NS(=O)(=O)c2ccccc2)c1)NO | 3.19 µM (active) | –
CC(C)C[C@H](NC(=O)[C@H](CCc1ccccc1)NC(=O)CN1CCOCC1)C(=O)N[C@@H](Cc1ccccc1)C(=O)N[C@@H](CC(C)C)C(=O)[C@@]1(C)CO1 | 65.1 nM (active) and 63.1 nM (active) | –
O=C1NC(=O)C(c2cnc3ccccn23)=C1c1cn2c3c(cc(F)cc13)CN(C(=O)N1CCCCC1)CC2 | 25.1 µM (active) | –
Cc1cc2cc(Oc3ccnc(Nc4cccc(CS(=O)(=O)NCCN(C)C)c4)n3)ccc2[nH]1 | 25.1 µM (active) | –
CCCCCCCCCCOCC(O)CN (stereo not given) | 18.4 µM (active) | –
COc1cc(OC)c2c(=O)[nH]c(-c3cc(C)c(OCCO)c(C)c3)nc2c1 | inactive | –
O=C(OCCOCCO)c1ccccc1Nc1cccc(C(F)(F)F)c1 | 25.9 µM (active) | –
